# Experimental data from the supplement of paper PMC5662767.
# Where a name gives a salt, the structure may show the parent alone.
# System: Drosophila S2 cl14 SmoIP sensor cells
# Test: normalized SmoIP GFP fluorescence (untreated unstimulated = 0%, untreated Hh-stimulated = 100%); higher = more Smo activation sensor fluorescence
# Settings: compound concentration: 2 uM, 24 h
# [1] = stimulation: Hh conditioned medium (+Hh)
# [2] = stimulation: mock conditioned medium (-Hh)
# 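Further: flow cytometry read-out as median GFP intensity of gated cells, compounds added 30 min before Hh-conditioned or mock medium, mock-treated cells serving as unstimulated baseline.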
SMILES,normalized SmoIP GFP fluorescence [1] [%],normalized SmoIP GFP fluorescence [2] [%]
CN1CCN(c2cccc(Nc3nc4c(-c5ccc(S(C)(=O)=O)cc5)cccn4n3)c2)CC1,92.1,-3.39
N#CC1(c2ccc(NC(=O)c3cccnc3NCc3ccncc3)cc2)CCCC1 [Apatinib-YN968D1],96.7,-1.34
Cc1cc(Nc2ncc(Cl)c(Nc3ccccc3S(=O)(=O)C(C)C)n2)c(OC(C)C)cc1C1CCNCC1,113,3.77
CCCS(=O)(=O)Nc1ccc(F)c(C(=O)c2c[nH]c3ncc(-c4ccc(Cl)cc4)cc23)c1F,91.2,3.72
O=S(=O)(NCCNC/C=C/c1ccc(Br)cc1)c1cccc2cnccc12 [H-89-dihydrochloride],105,5.45
Cc1cc(OCc2nnc(SC3CCCC3)n2-c2cccnc2)ccc1-c1ccc(S(C)(=O)=O)cc1,96.7,13.7
O=C(NOCC1CC1)c1ccc(F)c(F)c1Nc1ccc(I)cc1Cl,112,10.7
CC1(C)CNc2cc(NC(=O)c3cccnc3NCc3ccncc3)ccc21 [Motesanib-Diphosphate],136,43.3
CN1CCN(c2ccc3nc(-c4c(N)c5c(F)cccc5[nH]c4=O)[nH]c3c2)CC1,63.2,69.1
Cc1cc2c(F)c(Oc3ncnn4cc(OC[C@@H](C)OC(=O)[C@H](C)N)c(C)c34)ccc2[nH]1 [Brivanib-alaninate],117,9
CC(C)(F)C[C@H](N[C@@H](c1ccc(-c2ccc(S(C)(=O)=O)cc2)cc1)C(F)(F)F)C(=O)NC1(C#N)CC1 [Odanacatib-(MK0822)],110,-4.25
CNCc1cc(-c2ccccc2F)n(S(=O)(=O)c2cccnc2)c1,126,-15.1
CN[C@H]1CC[C@@H](c2ccc(Cl)c(Cl)c2)c2ccccc21 [sertraline-hcl],108,2.46
O=C(Nc1ccncc1)c1cc([N+](=O)[O-])ccc1Cl,114,-2.82
CC1(C)CC(=O)c2c(C(F)(F)F)nn(-c3ccc(C(N)=O)c(N[C@H]4CC[C@H](OC(=O)CN)CC4)c3)c2C1,233,83.8
N=C(N)NC(=N)NCCc1ccccc1 [Phenformin-hydrochloride],151,-9.04
CC(COc1ccccc1)N(CCCl)Cc1ccccc1 (configuration not stated) [Phenoxybenzamine-hydrochloride],148,-12.4
COc1ccc(CNCc2cccc3ccccc23)cc1,111,-2.82
CCc1c2c(nc3ccc(O)cc13)-c1cc3c(c(=O)n1C2)COC(=O)[C@]3(O)CC,95.2,5.3
CCOc1nc2cccc(C(=O)O)c2n1Cc1ccc(-c2ccccc2-c2noc(=O)[nH]2)cc1 [azilsartan-tak-536],104,-4.7
CCc1nc(N)nc(N)c1-c1ccc(Cl)cc1 [Pyrimethamine],101,0.702
CC(C)NCC(O)c1ccc(O)c(O)c1 (configuration not stated) [Isoprenaline-hydrochloride],141,-14.1
CN(C)CCC=C1c2ccccc2CCc2ccccc21 [amitriptyline-hydrochloride],104,-3.27
CN(C)CC/C=C1/c2ccccc2Sc2ccc(Cl)cc21 [Chlorprothixene],106,-0.378
CC(=O)S[C@@H]1CC2=CC(=O)CC[C@]2(C)[C@H]2CC[C@@]3(C)[C@@H](CC[C@@]34CCC(=O)O4)[C@H]12 [spironolactone],102,-4.58
FC(F)c1nc2ccccc2n1-c1nc(N2CCOCC2)nc(N2CCOCC2)n1,90.8,-6.73

SMILES,normalized SmoIP GFP fluorescence [1] [%],normalized SmoIP GFP fluorescence [2] [%]
CC(C)(Oc1ccc(C2CC2(Cl)Cl)cc1)C(=O)O (configuration not stated) [ciprofibrate],108,-5.35
Cc1ccc([C@@H]2O[C@H](CO)[C@@H](O)[C@H](O)[C@H]2O)cc1Cc1ccc(-c2ccc(F)cc2)s1 [canagliflozin],123,-10.2
CN[C@@H](C)C(=O)N[C@H](C(=O)N1CCC[C@H]1C(=O)Nc1snnc1-c1ccccc1)C1CCCCC1,85.6,4.68
CC(C)(C)c1ccc(C(=O)CCCN2CCC(OC(c3ccccc3)c3ccccc3)CC2)cc1 [ebastine],135,18.3
CC(=O)[C@H]1CC[C@H]2[C@@H]3CC=C4C[C@@H](O)CC[C@]4(C)[C@H]3CC[C@]12C [pregnenolone],116,8.09
Nc1ncnc2c1c(-c1cccc(OCc3ccccc3)c1)cn2C1CC(CN2CCCC2)C1 (configuration not stated),117,5.45
O=C(/C=C/c1ccc(O)c(O)c1)OCCc1ccccc1 [caffeic-acid-phenethyl-ester],114,71.8
CNC(=O)c1cc(Oc2ccc(NC(=O)Nc3cc(C(C)(C)C)nn3-c3ccc4ncccc4c3)c(F)c2)ccn1,183,0.605
CCOC(=O)[C@H](CCc1ccccc1)N[C@@H](C)C(=O)N1[C@@H](C(=O)O)C[C@@H]2CCC[C@@H]21 [Ramipril(Altace)],137,-16.3
c1cncc(CN2CCC(n3ncc4c(N5CCOCC5)nc(-c5ccc6[nH]ccc6c5)nc43)CC2)c1,104,-4.53
C=C[C@@]1(C)CC(=O)[C@]2(O)[C@@]3(C)[C@@H](O)CCC(C)(C)[C@@H]3[C@H](O)[C@H](OC(C)=O)[C@@]2(C)O1 [forskolin],137,-10
CCNC(=O)[C@H]1O[C@@H](n2cnc3c(N)nc(NCCc4ccc(CCC(=O)O)cc4)nc32)[C@H](O)[C@@H]1O,148,-8.77
NC(=O)N1CCC(CC(=O)N2CCC(C3c4ncc(Br)cc4CCc4cc(Cl)cc(Br)c43)CC2)CC1 (configuration not stated),127,10.1
CCN(CC)CCCC(C)Nc1nc(C)cc(Nc2ccc3nc(C)cc(N)c3c2)n1 (configuration not stated),112,-4.53
Cc1ccccc1C(C(=O)NC1CCCCC1)N(C(=O)Cn1ccnc1C)c1cccc(F)c1 (configuration not stated),111,-1.97
CN1C2CCCC1CC(NC(=O)c1nn(C)c3ccccc13)C2 (configuration not stated) [Granisetron-Hydrochloride],103,3.72
CCOC(=O)c1ccc(OC(=O)CCCCCNC(=N)N)cc1 [gabexate-mesylate],120,-12.6
CC(C)[C@H](O)C(=O)N[C@@H](C)C(=O)N[C@@H]1C(=O)N(C)CCc2ccccc21,98.8,13.8
Cc1cc([C@@H](C)Nc2ccccc2C(=O)O)c2nc(N3CCOCC3)cc(=O)n2c1,94.8,-5.22
CC1CCc2cc(F)cc3c(=O)c(C(=O)O)cn1c23 (configuration not stated) [flumequine],106,-3.79
COc1ccc2c(c1)c(CC(=O)N1CCOCC1)c(C)n2C(=O)c1ccc(Cl)cc1,108,-2.59
CC(C)(CO)c1cc2cc(NC(=O)C3(c4ccc5c(c4)OC(F)(F)O5)CC3)c(F)cc2n1C[C@@H](O)CO,104,-3.39
CN1CCN(c2nc(C3=C(c4c[nH]c5ccccc45)C(=O)NC3=O)c3ccccc3n2)CC1 [sotrastaurin-aeb071],131,40.1
COc1ccccc1N1CCN(CCCNc2cc(=O)n(C)c(=O)n2C)CC1 [urapidil-hydrochloride],110,-7.96
COc1cc2ncnc(Oc3cccc(NC(=O)Nc4cc(C(C)(C)C(F)(F)F)on4)c3)c2cc1OC,138,-13.4
